What was measured:
Settings in all cases: concentration: 1 μM, replicates: in singlicate; n = 1
MET = test system: MET
MINK = test system: T1, MINK
T1 construct: gene MINK1

MKK7 = test system: MKK7
MKNK1 = test system: MKNK1
MKNK2 = test system: MKNK2
MLCK = test system: T2, MLCK
T2 construct: gene MYLK3

MLK1 = test system: T3, MLK1
T3 construct: gene MAP3K9

MLK2 = test system: MLK2
MLK3 = test system: MLK3
MRCKA = test system: MRCKA
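Also: KINOMEscan kinase panel screen.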

SMILES: CCc1nc(-c2cccc(C)c2)c(-c2ccncc2)s1
- %Inh (MET): 4%
- %Inh (MINK): 50%
- %Inh (MKK7): 0%
- %Inh (MKNK1): 0%
- %Inh (MKNK2): 16%
- %Inh (MLCK): 6%
- %Inh (MLK1): 0%
- %Inh (MLK2): 0%
- %Inh (MLK3): 17%
- %Inh (MRCKA): 0%

SMILES: CCCNC(=O)Nc1ccc(Oc2ncnc3ccn(C)c23)cc1
- %Inh (MET): 8%
- %Inh (MINK): 1%
- %Inh (MKK7): 0%
- %Inh (MKNK1): 23%
- %Inh (MKNK2): 0%
- %Inh (MLCK): 0%
- %Inh (MLK1): 6%
- %Inh (MLK2): 6%
- %Inh (MLK3): 0%
- %Inh (MRCKA): 3%

SMILES: O=c1cc(N2CCOCC2)nc2n(Cc3ccc(F)c(Cl)c3)ccn12 [GSK2297099]
- %Inh (MET): 0%
- %Inh (MINK): 0%
- %Inh (MKK7): 0%
- %Inh (MKNK1): 5%
- %Inh (MKNK2): 1%
- %Inh (MLCK): 7%
- %Inh (MLK1): 0%
- %Inh (MLK2): 0%
- %Inh (MLK3): 0%
- %Inh (MRCKA): 0%

SMILES: COC(=O)c1c(-c2ccccc2)c2cc(C)ccc2c(=O)n1Cc1ccccc1
- %Inh (MET): 0%
- %Inh (MINK): 0%
- %Inh (MKK7): 0%
- %Inh (MKNK1): 0%
- %Inh (MKNK2): 0%
- %Inh (MLCK): 0%
- %Inh (MLK1): 0%
- %Inh (MLK2): 0%
- %Inh (MLK3): 0%
- %Inh (MRCKA): 0%
